This note sets out measurements from PubChem BioAssay (EPA / NIEHS).

As usually defined, the AC50 is the concentration giving half of the maximal activity seen.

The structures appear in SMILES notation. Active and inactive are the calls of the source. Rule for the calls: active = hit-call score of the fitted dose curve at least 0.9, where 1 is the maximum; inactive = score below 0.9.

Read-out in one experiment: Lipoprotein lipase (LPL), LPL (gene 4023)
Nature of the experiment: LTEA_HepaRG_LPL: Life Technologies and Expression Analysis (LTEA) Assay for Lipoprotein lipase (LPL) using HepaRG (AID 2283515). The following applies: mRNA level, 48 h; actives raise or lower the signal. An outline of the steps:
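Read-out is LPL transcript level by qRT-PCR, normalized to three housekeeping genes and fitted bidirectionally against the DMSO control. Human HepaRG cells received chemicals for 48 h at up to 100 uM.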
In the case of `CC(C)CCCCCCc1ccc(O)cc1`, the molecule was called inactive.

As to `N#CSCSc1nc2ccccc2s1`, the outcome was inactive.

For `CC(=O)S[C@@H]1CC2=CC(=O)CC[C@]2(C)[C@H]2CC[C@@]3(C)[C@@H](CC[C@@]34CCC(=O)O4)[C@H]12`, the molecule was called inactive.

`O=C(c1ccc(O)cc1O)c1ccc(O)cc1O`: the outcome was inactive.

Turning to `CCOC(=O)COc1cc(-n2ncc(C(F)(F)F)c(C)c2=O)c(F)cc1Cl`, the result was inactive.

For `OB(O)O`, the result was inactive.

`CCCCOC(=O)[C@@H](C)Oc1ccc(Oc2ccc(C(F)(F)F)cn2)cc1`: the call was inactive.

For `CC(C)(C)[C@@H](O)[C@@H](Cc1ccc(Cl)cc1)n1cncn1`, the AC50 is 16.5 µM (active).

Turning to `CCCN(CCC)C(=O)SCC`, the molecule was classed as inactive.

As for `CCCCOC(=O)C(C)Oc1ccc(Oc2ccc(C(F)(F)F)cn2)cc1` (stereo not given), the result was inactive.

`O=C(O)C1(C(=O)Nc2ccc(Cl)cc2Cl)CC1`: the call was inactive.

Regarding `COC(=O)c1ccc(I)cc1S(=O)(=O)NC(=O)Nc1nc(C)nc(OC)n1`, the outcome was inactive.

`C=CCOC(Cn1ccnc1)c1ccc(Cl)cc1Cl` (stereo not given): the half-maximal activity concentration (AC50) is 13.7 µM (active).

Consider `C#C[C@]1(O)CC[C@H]2[C@@H]3CCC4=CC(=O)CC[C@@H]4[C@H]3CC[C@@]21CC`, for which the result was inactive.

Take `C[C@]12C[C@H](O)[C@H]3[C@@H](CCC4=CC(=O)CC[C@@]43C)[C@@H]1CC[C@@H]2C(=O)CO`: the result was inactive.

With `C#CCOC(=O)[C@@H](C)Oc1ccc(Oc2ncc(Cl)cc2F)cc1`, the molecule was called inactive.

In the case of `CCCCC(CC)CN1C(=O)C2C3C=CC(C3)C2C1=O` (stereo not given), the AC50 was 58.4 µM (active).

Take `O=C(O)c1ccccc1`: the result was inactive.

On to `CCN(CC)C(=O)c1cccc(C)c1`, for which the molecule was classed as inactive.

Consider `CCCN(CCC)c1c([N+](=O)[O-])cc(C(F)(F)F)c(N)c1[N+](=O)[O-]`, for which the call was inactive.

For `Cc1nn(C)c(Oc2ccccc2)c1C=NOCc1ccc(C(=O)OC(C)(C)C)cc1`, the AC50 was 11.2 µM (active).

For the molecule `COC(=O)c1ccccc1C(=O)O`, the outcome was inactive.

Take `CCCOC(=O)c1ccc(C(=O)OCCC)nc1`: the molecule was classed as inactive.

Turning to `CCCOC(=O)NCCCN(C)C`, the outcome was inactive.

For the molecule `O=C(Nc1ccc([N+](=O)[O-])cc1Cl)c1cc(Cl)ccc1O`, the call was inactive.

Take `CCC(C)OC(=O)N1CCCCC1CCO` (stereo not given): the result was inactive.

As for `S=C([S-])NCCNC(=S)[S-].[Mn+2]`, the AC50 was 3.29 µM (active).

Read-out in a further experiment: MicroRNA 122 (MIR122), gene 406906
The experiment is described as follows: LTEA_HepaRG_MIR122: Life Technologies and Expression Analysis (LTEA) Assay for MicroRNA 122 (MIR122) using HepaRG (AID 2283516). Note: the transcript read is the microRNA miR-122. The conditions noted are these: mRNA level, 48 h; actives raise or lower the signal. An outline of the steps: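 HepaRG, 48 h exposure, 8-pt half-log from 100 uM, 0.5% DMSO; TaqMan qRT-PCR; bidirectional fit vs DMSO.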
For `CC(C)CCCCCCc1ccc(O)cc1`, the molecule was called inactive.

As for `N#CSCSc1nc2ccccc2s1`, the AC50 is 69.3 µM (active).

As for `CC(=O)S[C@@H]1CC2=CC(=O)CC[C@]2(C)[C@H]2CC[C@@]3(C)[C@@H](CC[C@@]34CCC(=O)O4)[C@H]12`, the AC50 is 67.5 µM (active).

`O=C(c1ccc(O)cc1O)c1ccc(O)cc1O`: the call was inactive.

On to `CCOC(=O)COc1cc(-n2ncc(C(F)(F)F)c(C)c2=O)c(F)cc1Cl`, for which the outcome was inactive.

For `OB(O)O`, the result was inactive.

For the molecule `CCCCOC(=O)[C@@H](C)Oc1ccc(Oc2ccc(C(F)(F)F)cn2)cc1`, the call was inactive.

As to `CC(C)(C)[C@@H](O)[C@@H](Cc1ccc(Cl)cc1)n1cncn1`, the molecule was classed as inactive.

Turning to `CCCN(CCC)C(=O)SCC`, the molecule was classed as inactive.

For the molecule `CCCCOC(=O)C(C)Oc1ccc(Oc2ccc(C(F)(F)F)cn2)cc1` (stereo not given), the result was inactive.

With `O=C(O)C1(C(=O)Nc2ccc(Cl)cc2Cl)CC1`, the AC50 is 50 µM (active).

Consider `COC(=O)c1ccc(I)cc1S(=O)(=O)NC(=O)Nc1nc(C)nc(OC)n1`, for which the molecule was called inactive.

With `C=CCOC(Cn1ccnc1)c1ccc(Cl)cc1Cl` (stereo not given), the AC50 was 20.5 µM (active).

For the molecule `C#C[C@]1(O)CC[C@H]2[C@@H]3CCC4=CC(=O)CC[C@@H]4[C@H]3CC[C@@]21CC`, the result was inactive.

In the case of `C[C@]12C[C@H](O)[C@H]3[C@@H](CCC4=CC(=O)CC[C@@]43C)[C@@H]1CC[C@@H]2C(=O)CO`, the result was inactive.

Take `C#CCOC(=O)[C@@H](C)Oc1ccc(Oc2ncc(Cl)cc2F)cc1`: the call was inactive.

For `CCCCC(CC)CN1C(=O)C2C3C=CC(C3)C2C1=O` (stereo not given), the call was inactive.

For `O=C(O)c1ccccc1`, the result was inactive.

As to `CCN(CC)C(=O)c1cccc(C)c1`, the outcome was inactive.

In the case of `Cc1nn(C)c(Oc2ccccc2)c1C=NOCc1ccc(C(=O)OC(C)(C)C)cc1`, the AC50 was 30.3 µM (active).

For the molecule `COC(=O)c1ccccc1C(=O)O`, the call was inactive.

Regarding `CCCOC(=O)c1ccc(C(=O)OCCC)nc1`, the outcome was inactive.

On to `CCCOC(=O)NCCCN(C)C`, for which the result was inactive.

Regarding `O=C(Nc1ccc([N+](=O)[O-])cc1Cl)c1cc(Cl)ccc1O`, the molecule was classed as inactive.

On to `CCC(C)OC(=O)N1CCCCC1CCO` (stereo not given), for which the outcome was inactive.

In the case of `S=C([S-])NCCNC(=S)[S-].[Mn+2]`, the AC50 was 2.03 µM (active).

Read-out in the next experiment: matrix metalloproteinase-10 (MMP10), MMP10 (gene 4319)
Nature of the experiment: LTEA_HepaRG_MMP10: Life Technologies and Expression Analysis (LTEA) Assay for matrix metalloproteinase-10 (MMP10) using HepaRG (AID 2283517). The conditions noted are these: mRNA level, 48 h; actives raise or lower the signal. An outline of the steps: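 Gain or loss of MMP10 mRNA is fitted relative to the 0.5% DMSO vehicle. The human hepatic line HepaRG receives a 48-hour serum-free exposure, in duplicate, with a maximum concentration of 100 uM.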
Turning to `CC(C)CCCCCCc1ccc(O)cc1`, the result was inactive.

For `N#CSCSc1nc2ccccc2s1`, the result was inactive.

As to `CC(=O)S[C@@H]1CC2=CC(=O)CC[C@]2(C)[C@H]2CC[C@@]3(C)[C@@H](CC[C@@]34CCC(=O)O4)[C@H]12`, the AC50 was 76.1 µM (active).

Turning to `O=C(c1ccc(O)cc1O)c1ccc(O)cc1O`, the outcome was inactive.

For `CCOC(=O)COc1cc(-n2ncc(C(F)(F)F)c(C)c2=O)c(F)cc1Cl`, the result was inactive.

With `OB(O)O`, the outcome was inactive.

`CCCCOC(=O)[C@@H](C)Oc1ccc(Oc2ccc(C(F)(F)F)cn2)cc1`: the molecule was called inactive.

`CC(C)(C)[C@@H](O)[C@@H](Cc1ccc(Cl)cc1)n1cncn1`: the outcome was inactive.

Consider `CCCN(CCC)C(=O)SCC`, for which the molecule was classed as inactive.

As for `CCCCOC(=O)C(C)Oc1ccc(Oc2ccc(C(F)(F)F)cn2)cc1` (stereo not given), the molecule was classed as inactive.

On to `O=C(O)C1(C(=O)Nc2ccc(Cl)cc2Cl)CC1`, for which the molecule was classed as inactive.

Consider `COC(=O)c1ccc(I)cc1S(=O)(=O)NC(=O)Nc1nc(C)nc(OC)n1`, for which the call was inactive.

On to `C=CCOC(Cn1ccnc1)c1ccc(Cl)cc1Cl` (stereo not given), for which the AC50 was 34.4 µM (active).

For `C#C[C@]1(O)CC[C@H]2[C@@H]3CCC4=CC(=O)CC[C@@H]4[C@H]3CC[C@@]21CC`, the result was inactive.

For `C[C@]12C[C@H](O)[C@H]3[C@@H](CCC4=CC(=O)CC[C@@]43C)[C@@H]1CC[C@@H]2C(=O)CO`, the outcome was inactive.

For `C#CCOC(=O)[C@@H](C)Oc1ccc(Oc2ncc(Cl)cc2F)cc1`, the result was inactive.

For the molecule `CCCCC(CC)CN1C(=O)C2C3C=CC(C3)C2C1=O` (stereo not given), the call was inactive.

As to `O=C(O)c1ccccc1`, the outcome was inactive.

As for `CCN(CC)C(=O)c1cccc(C)c1`, the molecule was classed as inactive.

Consider `CCCN(CCC)c1c([N+](=O)[O-])cc(C(F)(F)F)c(N)c1[N+](=O)[O-]`, for which the result was inactive.

Consider `Cc1nn(C)c(Oc2ccccc2)c1C=NOCc1ccc(C(=O)OC(C)(C)C)cc1`, for which the AC50 was 50 µM (active).

For the molecule `COC(=O)c1ccccc1C(=O)O`, the molecule was classed as inactive.

In the case of `CCCOC(=O)c1ccc(C(=O)OCCC)nc1`, the result was inactive.

For `CCCOC(=O)NCCCN(C)C`, the call was inactive.

With `O=C(Nc1ccc([N+](=O)[O-])cc1Cl)c1cc(Cl)ccc1O`, the AC50 was 3.43 µM (active).

On to `CCC(C)OC(=O)N1CCCCC1CCO` (stereo not given), for which the molecule was called inactive.

As for `S=C([S-])NCCNC(=S)[S-].[Mn+2]`, the molecule was classed as inactive.
